Most compounds without a hit are left out; they make up all but 12% or so of the library.
CHX counter – affects cycloheximide protein synthesis inhibition readout, counter-screen. cell reporter, cycloheximide protein synthesis inhibition counterscreen. max response, %. 300,000 compounds, 12% hits; in the data active means max response mostly above about 13%, no sharp cut-off; inactive means mostly below about 14%; further: read at 38.3 µM for the half of the compounds with a filed dose; 0% is about no effect
Lassa entry inh – inhibitors of Lassa virus binding or cell entry. 300,000 compounds, 1.2% hits. Lassa virus pseudotype entry inhibition, cell reporter. Potency, µM (top dose mostly 37.9 µM), without a hit: at the highest dose activity change, negative = inhibition, actives largely listed as inhibitors; calls by dose curve; tested in HEK293 cells; further: potency means the concentration at half of the fitted maximal effect; on the % scale 0 is the no-effect control and ±100 the full control effect; nearly all actives have a fitted effect of over 50% in size
Shiga inhibitor – blocks Shiga toxin action in Vero cells; Vero cells, Shiga toxin protein synthesis inhibition reporter; inhibition, % at 38.7 µM; 290,000 compounds, 9.2% hits; in the data active means inhibition mostly above about 28%, no sharp cut-off; inactive means mostly below about 43%; further: 0% is about no effect
MARV entry inh – inhibitors of Marburg virus binding or cell entry | Marburg virus pseudotyped entry inhibition, cell reporter | Potency, µM (titrated, usually from 37.8 µM), for the others: top-dose activity change, negative = inhibition, hits mostly inhibitors | 300,000 compounds, 1.8% hits | AID 540276; calls by dose curve; tested in HEK293 cells; further: potency means the concentration at half of the fitted maximal effect; on the % scale 0 is the no-effect control and ±100 the full control effect
Numbers without * were called inactive; ? = inconclusive; . = not tested or not shown; + = active, no number; [ ] = remark or other dose.

SMILES	CHX counter	Lassa entry inh	Shiga inhibitor	MARV entry inh
O=C(/C=C/c1ccccc1)c1c[nH]c2ccccc12	34*	.	64*	.
O=C(Nc1ccc(Cl)cc1)N1CCCC1	14*	?	36	13%
CC(=O)c1cccc(NC(=O)NC(C)C2CCCO2)c1 (stereo not drawn)	3	-4%	-5	-13%
CC1=C(C(=O)NC2CCCc3c2cnn3-c2cc(F)cc(F)c2)OCCO1 (stereo not drawn)	-3	-3%	-20	-17%
CCCNC(=O)Nc1ccc(C(F)(F)F)cc1	18*	-21%	43*	14%
COc1ccc2oc(=O)c(-c3csc(Nc4ccc(O)cc4)n3)cc2c1	46*	10µM*	85*	?
CN1c2ccsc2C(O)=C(C(=S)Nc2ccc(F)c(Cl)c2)S1(=O)=O	15*	?	51	16%[46.1 µM]
CSc1cccc(NC(=O)N2CCN(C)CC2)c1	-1	.	20	.
COc1ccccc1C(=O)NC(=O)COC(=O)CCOc1cc(C)ccc1C	-1	3%	-11	14%
O=C(CSc1nc2ccsc2c(=O)n1Cc1ccc(C(=O)O)cc1)NCc1ccco1	-5	3%	-15	1%
CC1CCN(CCCn2c(=S)[nH]c3c(sc4ccccc43)c2=O)CC1	22*	-25%	105*	-18%
COc1cc(C)c(NC(=O)CN(C)C)cc1Nc1nc(Nc2cccc(F)c2C(N)=O)c2cc[nH]c2n1	.	2.5µM*	.	.
COc1ccc(C(C(=O)NC2CCCC2)N(CCO)C(=O)Cn2nnc(-c3ccc(C)o3)n2)cc1OC (stereo not drawn)	-4	8%[46.1 µM]	4	-2%[46.1 µM]
Cc1nc(C)c(-c2ccc(SCC(=O)Nc3ccccc3)nn2)s1	3	-22%	-9	-28%
CSc1ccccc1NC(=O)Cn1c([N+](=O)[O-])cnc1C	1	-19%[46.1 µM]	-6	4%[46.1 µM]
Oc1ccc(/C=N/Nc2cccc(Cl)n2)c(O)c1	42*	.	47*	.
O=C(CCN1C(=O)S/C(=C\C=C\c2ccccc2)C1=O)Nc1ccc(O)cc1	32*	.	52*	.
Cc1ccc(CNc2ccc3c(c2)ncn3C(C)C)cc1	36*	.	61*	.
CCC(=O)NCCc1nc2cc(NC(=O)Nc3ccccc3)ccc2n1C	23	.	43*	.
COc1ccc(CC(=O)Nc2ccc(C(C)=O)cc2)cc1	28*	.	45	.
Cc1ccc(C(=O)CC(=O)c2ccccc2C)c(O)c1	20*	?	39	?
N#C/C(=C\c1c(N2CCCCC2)nc2ccccn2c1=O)C(=O)NCc1ccco1	6	1%	4	-29%
Cc1ccc(N2CC(=O)Nc3c(oc4nc(-c5ccccc5)cc(C)c34)C2=O)cc1	2	0%	-26	5%[46.1 µM]
O=C(COc1ccc2c3c(c(=O)oc2c1)CCC3)N1CCCC1	-2	.	-3	?
O=C(Nc1ccc(N2CCOCC2)cc1)c1ccc([N+](=O)[O-])o1	37*	-28%[46.1 µM]	59*	?
SMILES	CHX counter	Lassa entry inh	Shiga inhibitor	MARV entry inh
Cc1cc(C)nc(NC(=O)Cc2ccc(Br)cc2)n1	5	16%[46.1 µM]	11	?
CCOc1ccccc1NC(=O)c1ccc(F)c(S(=O)(=O)N2CCN(c3ccc(F)cc3)CC2)c1	.	-9%[46.1 µM]	.	.
O=C(c1ccco1)N(CCC(c1ccccc1)c1ccco1)Cc1ccc(F)cc1 (stereo not drawn)	22*	23µM*	20	?
Cc1nc2ccccc2n1CC(O)COc1ccc(C(=O)O)cc1 (stereo not drawn)	.	-18%[46.1 µM]	.	14%[46.1 µM]
c1ccc(COc2ccc(-c3csnn3)cc2)cc1	60*	3%	60*	17%
COc1cccc(OCc2nnc(SC)n2C)c1	32*	3%	45	30%
Cn1c(C(=O)N2CCCC(C(=O)NCCc3ccccc3)C2)cc2sccc21 (stereo not drawn)	18*	?	61*	?
NC(N)=Nc1nc(C2COc3ccccc3O2)cs1 (stereo not drawn)	37*	-10%	75*	26%[46.1 µM]
CCCn1nnc(NC(=O)c2cccnc2Cl)n1	-4	28%	-1	5%
CCn1c(SCC(=O)NC2CC2)nnc1-c1cccc(OC)c1	-1	?	-7	?
COc1ccccc1N(CC(=O)NC1CCCC1)C(=O)c1oc(C(C)(C)C)cc1C	-4	?	-3	?
CC(C)(C)NC(=O)C(c1ccncc1)N(C(=O)Cn1nnc(-c2ccc(F)cc2)n1)c1ccccc1F (stereo not drawn)	21*	17%	38	-23%[46.1 µM]
Cc1ccc(NC(=O)CSc2nnc(NC(=O)CN3CCOCC3)s2)cc1	-4	4%	-6	6%
Cc1cc(C(C)(C)C)oc1C(=O)N(CC(=O)NC1CCCC1)c1ccc(F)cc1	0	?	-5	-26%
O=C(O)c1ccc(CN2C(=O)c3ccc(Oc4ccc([N+](=O)[O-])cc4)cc3C2=O)cc1	-2	.	21	.
Brc1ccc(OCc2cn3ccccc3n2)cc1	36*	?	73*	-29%[46.1 µM]
COc1ccc(/C=N/OC(=O)Nc2ccccc2)cc1[N+](=O)[O-]	33*	-21%[46.1 µM]	+	?
COc1cc(S(=O)(=O)N(C)C2CCCCC2)c(C)cc1C	0	.	15	.
CN(C)c1nc(-c2cn(CCC#N)c3ccccc23)cs1	-4	-18%	2	?
CCCCCn1c(=O)[nH]c2cc(C(=O)N3CCN(c4cccc(C(F)(F)F)c4)CC3)ccc2c1=O	.	8%[46.1 µM]	.	19%[46.1 µM]
N/C(=N\OC(=O)c1ccccc1Cl)c1cccc([N+](=O)[O-])c1	37*	.	52*	.
COc1ccc(C(=O)NC(=S)N(Cc2ccccc2)Cc2ccccc2)cc1	32*	?	144*	-26%
COc1ccc(N2C(=O)C(Cl)=C(Nc3ccc(OC)cc3OC)C2=O)cc1	44*	23%	31	?
CCC1=C(O)CC(O)=C(C2NNC(CCC(=O)O)C2C2NC3CCCCC3N2C)C1 (stereo not drawn)	.	.	.	5%[46.1 µM]
CC(C)[C@H](NC(=O)N1c2ccccc2NC(=O)[C@@H]1C(C)C)C(=O)N1CCC(C(=O)O)CC1	8.9*	.	12	.
SMILES	CHX counter	Lassa entry inh	Shiga inhibitor	MARV entry inh
Cc1noc(NS(=O)(=O)c2ccc(N/C=C\C(=O)c3ccc4c(c3)OCO4)cc2)c1C	37*	-2%	72*	?
Cc1nc(NC(=S)NC(=O)c2cccs2)ccc1Br	31*	15%	32*	?
CC(=O)Nc1ccc(C(=O)/C=C/c2ccco2)cc1	-1	-8%	-7	-6%
CC(CN1CCOCC1)OC(=O)c1ccccc1Br (stereo not drawn)	25*	3%	46	12%
COc1ccc(C(=O)Nc2ccccc2C(=O)NC(Cc2ccc(O)cc2)C(=O)NNC(=O)c2ccccc2)cc1 (stereo not drawn)	20*	?	-2	-16%
CCC(C)c1ccc(O)c(NC(=O)c2ncn[nH]2)c1 (stereo not drawn)	-2	-5%	13	10%
CC(/C=N\NC(=O)c1ccc(C)nc1)=C\c1ccccc1	12	17%	39	10%
COCCn1c(C)cc(C(=O)COc2ccc(C)nc2[N+](=O)[O-])c1C	18	.	57	.
C/C(=N\Nc1nncc2ccccc12)c1ccc(C(C)(C)C)cc1	42*	?	98*	?

Bioassay records from PubChem.
